# Many of the other results were omitted from the sample, so hits are more common in it than they were.
# MBNL1 CUG block: inhibitors of human MBNL1 binding to CUG repeat RNA. TR-FRET MBNL1-His/biotin-(CUG)12 binding, 665/545 ratio. Potency, µM (highest dose often 57.5 µM), usual class: inhibitors. 280,000 compounds, 0.036% hits. AID 2675; active = well fitted inhibition curve with a large enough effect in the signal ratio, with a control signal flat, not every such curve was filed as active; inconclusive = small, poorly fitted or top-dose-only effect, or effect the other way, or a change in a side signal; inactive = no such curve, though single readings can be large or run the other way; the % refers to the signal ratio
#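 His-tagged MBNL1 binding to biotinylated (CUG)12 RNA was measured by TR-FRET using terbium anti-His antibody (0.055 ng/ul final) and streptavidin-XL665 (5 nM final). Compounds were titrated 92 nM to 58 uM; 60 min at room temperature.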
# IMPase Li inh: cell-permeable IMPase inhibitors with lithium potentiation. CHO-M1 cells, IP1 TR-FRET (IP-One), carbachol + lithium. Potency, µM (highest dose often 59.4 µM), most hits filed as inhibitors. 210,000 compounds, 0.35% hits;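 also: IP1 builds up when IMPase is blocked and the TR-FRET signal falls; nearly all actives have a fitted effect of over 50% in size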
#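 Concentration–response in CHO-M1 cells, lithium-potentiated; 30 min at 37C. IP1 detected by competitive TR-FRET after 10 min lysis at RT. Hill-fitted AC50.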
# GoLoco inh red: blocks human Gai1 binding to RGS12 GoLoco peptide, red readout; Gai1:RGS12 GoLoco peptide FP, rhodamine, 10 min; P63096; Potency, µM (series often up to 61.6 µM), usual class: inhibitors; 230,000 compounds, 0.44% hits; active = well fitted inhibition curve with a large enough effect, not every such curve was filed as active; inactive = no such curve, though single readings can be large or run the other way; also: nearly all actives have a fitted effect of over 30% in size
# Target sequence (P63096 whole entry, looked up): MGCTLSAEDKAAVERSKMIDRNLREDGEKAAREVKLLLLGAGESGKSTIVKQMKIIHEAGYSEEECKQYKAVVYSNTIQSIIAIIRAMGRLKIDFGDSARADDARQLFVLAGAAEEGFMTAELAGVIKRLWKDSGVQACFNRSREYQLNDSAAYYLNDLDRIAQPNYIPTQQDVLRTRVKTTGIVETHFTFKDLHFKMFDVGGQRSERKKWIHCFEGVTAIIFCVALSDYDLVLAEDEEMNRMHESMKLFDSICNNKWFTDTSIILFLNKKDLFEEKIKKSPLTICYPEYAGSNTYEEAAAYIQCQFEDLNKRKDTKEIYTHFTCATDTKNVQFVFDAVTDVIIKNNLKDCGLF
# NPSR antag: neuropeptide S receptor (human) antagonism, cAMP | Potency, µM (series often up to 38.3 µM), most hits filed as inhibitors | CHO-NPSR cells, cAMP TR-FRET, antagonist mode | Q6W5P4 | 220,000 compounds, 1% hits; also: nearly all actives have a fitted effect of over 50% in size
# Tb PFK block: T. brucei PFK enzyme inhibition; O15648; T. brucei PFK, ADP-Glo luminescence; Potency, µM (series often up to 57.5 µM), usual class: inhibitors; 330,000 compounds, 0.17% hits; also: nearly all actives have a fitted effect of over 60% in size
#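 Compounds were pin-transferred as a titration series up to 57 uM into substrate buffer (0.5 mM F6P, 0.1 mM ATP, pH 8.0), then 1.25 nM PFK was added and reactions ran 45 min before ADP-Glo detection.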
# Hits are given with their value; . = inactive; ? = inconclusive; / = no result shown; ! = not active in a repeat; [ ] = remark or other dose. Unless noted, calls follow the shape of the dose curve; as a rule, active = well fitted curve in the direction sought with a large enough effect; inconclusive = small, poorly fitted or top-dose-only effect, or another doubt; inactive = no such curve, though single readings can be large; an effect the other way counts as inactive or inconclusive.
SMILES,MBNL1 CUG block,IMPase Li inh,GoLoco inh red,NPSR antag,Tb PFK block
CCCCCCCCCCCCCCCC[n+]1ccc(/C=N/O)cc1,.,.,.,5µM,.
Cc1cc(C(=O)CCC(=O)NCC(=O)Nc2c(C)cccc2C)c(C)s1,/,/,/,/,.
COc1ccc(-n2ncc3c(=O)n(CC(=O)NC(C)C)cnc32)cc1,.,/,/,/,.
COc1ccc(-c2nnc(NC(=O)C(C)C)s2)c(OC)c1,.,13µM,.,.,.
CSc1nc(N)nc2c1ncn2CC(=O)N1CCN(Cc2c(C)cc(C)cc2C)CC1,/,/,/,/,.
Cc1cccc(N2C(=O)c3cccc4c(N(C)CCO)ccc(c34)C2=O)c1,?,.,25µM,.,.
O=C(Nc1cccc(F)c1)c1ccc2c(c1)OCO2,.,.,.,.,.
CCN1C(=O)Cc2cc(S(=O)(=O)NCCc3ccccc3)ccc21,.,/,/,/,.
CCOC(=O)/C(C)=C1\NC(C)(C)Cc2ccccc21,.[11.5 µM],.,28.2µM,.,.
COc1cccc(N2CCN(C(=O)CN3C(=O)NC(C)(c4ccc5ccccc5c4)C3=O)CC2)c1 (stereo not drawn),/,/,/,/,.
CCCCCOP(=O)(OCCCCC)C1(NS(=O)(=O)c2ccccc2)C=CC(=O)c2ccccc21 (stereo not drawn),.,/,/,10µM,.
CCOC(=O)[C@H]1[C@H]2COc3cc(OC)ccc3[C@@H]2N2C(=O)c3cc(F)ccc3NC(=O)[C@@]12C,/,/,/,/,.
COc1cc([N+](=O)[O-])cc2sc(NC(=O)C3CC3)nc12,.,22µM,.,?,.
COc1ccc(C(=O)O)cc1S(=O)(=O)N1CCN(Cc2ccc3c(c2)OCO3)CC1,/,/,/,/,.
COc1cc(/C=C2\SC(=O)NC2=O)ccc1Oc1ccc([N+](=O)[O-])cn1,?,/,.,.,.
COc1ccc2c(C)cc(SCC(=O)Nc3ccc(Cl)cn3)nc2c1,/,8.9µM,.,?,.
NC1=NC[C@H](CC2CCCCC2)N1CCc1cc(C(F)(F)F)cc(C(F)(F)F)c1,.,/,.,10µM,.
COc1ccc(NC(=O)CCNS(=O)(=O)c2ccc(C)c(C)c2)cc1OC,.,/,/,/,.
Cc1ccc(-c2nc(=S)c3c(n2Cc2ccco2)CC(C)(C)OC3)cc1,.,4µM,.,.,.
COc1ccc(-c2cc(-c3ccc(OC)cc3)c(C#N)c(SC)n2)cc1,.,11.2µM,.,12.6µM,.
Cc1ccc(C(=O)N2CCN(c3ccccc3O)CC2)cc1S(=O)(=O)N1CCCCC1,/,/,/,/,.
O=c1c(-c2ccccc2)c(O)c2c(n1-c1ccccc1)CCCC2,.,.,.,.,.
COC(=O)c1ccc2c(c1)C(C)(C)C(/C=C/c1ccc(OC)c(OC)c1OC)=[N+]2C,.,.,.,10µM,.
COc1cc(/C=C2/SC(=O)NC2=O)ccc1Oc1ccc([N+](=O)[O-])cc1[N+](=O)[O-],.,/,.,12.6µM,.
Cc1ccc2oc(-c3ccc(C)c(NC(=O)Cc4cccs4)c3)nc2c1,.,13µM,.,.,.
SMILES,MBNL1 CUG block,IMPase Li inh,GoLoco inh red,NPSR antag,Tb PFK block
Cc1cc(C)c(C)c(S(=O)(=O)N2CCN(C(=O)C3CCC3)CC2)c1C,/,/,/,/,.
O=c1cc(-c2c(F)c(F)c(F)c(F)c2F)oc2c(F)c(F)c(F)c(F)c12,.,.,.,3.16µM,.
Cc1cc(C)nc(-n2ncc3c2CC(c2ccccc2)CC3=O)n1 (stereo not drawn),/,.,.,.,.
CCOc1ccc2noc3c2c1C(=O)c1ccccc1-3,?,.,.,.,.
CCCCCCOC1(c2ccccc2)OC(=O)c2ccccc21 (stereo not drawn),.,.,.,?,.
CCCCCn1c(NC(=O)c2ccco2)c(S(=O)(=O)c2ccc(C)cc2)c2nc3ccccc3nc21,.,11.2µM,.,12.6µM,.
COc1ccccc1-c1nnc(NC(=O)OCC(C)C)s1,.,11µM,.,.,.
O/N=C/c1cccc[n+]1CCCCCC[n+]1ccccc1/C=N/O,?,/,/,/,.
CCOC(=O)C1CCCN(C(=O)CCCn2c(=O)c3cccn3c3cccnc32)C1 (stereo not drawn),.,/,/,/,.
Oc1ccc2ccccc2c1N=Nc1ccccc1F,.,/,.,.,.
CS(=O)(=O)c1cc([N+](=O)[O-])c(Sc2nc3ccccc3[nH]2)c([N+](=O)[O-])c1,?,.,7.9µM,?,?
Cc1ccccc1C(=O)NC(CC(C)C)C(=O)OCc1cc(=O)n2cc(Br)ccc2n1 (stereo not drawn),.,.,.,.,.
O=c1oc2c(O)c(O)cc3c(=O)oc4c(O)c(O)cc1c4c23,?,.,28µM!,.,?
CC(=O)Nc1ccc(NC2=CC(=O)c3ccccc3C2=O)cc1,?,/,/,/,.
Cc1sc2nc(SCc3nc(-c4ccccc4)no3)n(-c3ccccc3)c(=O)c2c1C,.,.,10µM,.,.
Cc1cccc(Sc2c([N+](=O)[O-])ncn2C)c1,.,7.9µM,.,.,.
COc1ccc(C2C3C=CCC(c4cccc(-c5ccc(C)cc5)c4)C3C(=O)N2Cc2ccccc2)cc1Cl (stereo not drawn),.,/,.,10µM,.
Cc1cc(C)c(C2=Nn3c(C)nnc3SC2C)cc1C (stereo not drawn),.,/,/,/,.
Cc1noc(C)c1CSCC(=O)Nc1ccc(S(=O)(=O)C(F)F)cc1,/,/,/,/,.
Cc1cc(C)n2nc(C(=O)OCC(=O)N(Cc3ccccc3)C(C)C)nc2n1,/,/,/,/,.
CCCCNc1c2c3c(cccc3n(C)c1=O)C(=O)c1ccccc1-2,?,.,14µM,?,.
CCCCn1c(NC(=O)c2ccc(Br)o2)c(S(=O)(=O)c2ccccc2)c2nc3ccccc3nc21,.,10µM,.,10µM,.
O=C(/C=C/Nc1ccccc1F)c1cccs1,.,.,8.9µM,.,?
COc1cc([N+](=O)[O-])cc2sc(NC(=O)C(C)(C)C)nc12,.,.,.,.,.
CCCC(=O)O[C@]1(C(=O)COC(C)=O)CC[C@H]2[C@@H]3C[C@H](F)C4=CC(=O)C=C[C@]4(C)[C@@]3(F)[C@@H](O)C[C@@]21C,.,.,.,2.5µM,.
SMILES,MBNL1 CUG block,IMPase Li inh,GoLoco inh red,NPSR antag,Tb PFK block
O=C(NCc1cccnc1)/C(=C\c1ccc(-c2cccc(Cl)c2)o1)S(=O)(=O)c1ccccc1,.,.,.,?,.
COc1cc(NCC[C@@H]2CCCCN2)c2ncccc2c1,/,.,.[14.2 µM],/,/
CNc1oc(-c2ccccc2Cl)nc1P(=O)(c1ccccc1)c1ccccc1,/,.,.,?,.
CCOc1ccc(NC(=S)Nc2ccc3nsnc3c2)cc1,.,.,.,10µM,.
CC(C)C1Cc2c(sc3[nH]c(=S)n(Cc4ccccc4)c(=O)c23)CO1 (stereo not drawn),.,.,.,10µM,.
CS(=O)(=O)c1ccc(Cl)c(NC(=O)COC(=O)c2ccc(-n3cnnn3)cc2)c1,/,/,/,/,.

# Compound activity as filed in PubChem.
